We go through 95 molecules from PubChem BioAssay AID1445 (SRMLSC, 2008).

The whole screen tested about 220,000 compounds, of which about 910 (0.41%) were called active. What follows is part of a selection rich in actives, with near analogues and random picks from the rest. Entries with a potency or affinity are not part of this list. Values without a mark were called inactive.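 The calls were made as follows: active = primary inhibition above the hit cutoff, then over 50% inhibition at one or more dose response concentrations (cut at about 23% in these data, passing the limit was not always enough); inconclusive = conflicting primary data, or primary hits not chosen for dose response; inactive = low primary inhibition, or under 50% at every dose.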

Aminopeptidase N (Plasmodium falciparum (isolate 3D7)), sequence (O96935 whole entry, looked up): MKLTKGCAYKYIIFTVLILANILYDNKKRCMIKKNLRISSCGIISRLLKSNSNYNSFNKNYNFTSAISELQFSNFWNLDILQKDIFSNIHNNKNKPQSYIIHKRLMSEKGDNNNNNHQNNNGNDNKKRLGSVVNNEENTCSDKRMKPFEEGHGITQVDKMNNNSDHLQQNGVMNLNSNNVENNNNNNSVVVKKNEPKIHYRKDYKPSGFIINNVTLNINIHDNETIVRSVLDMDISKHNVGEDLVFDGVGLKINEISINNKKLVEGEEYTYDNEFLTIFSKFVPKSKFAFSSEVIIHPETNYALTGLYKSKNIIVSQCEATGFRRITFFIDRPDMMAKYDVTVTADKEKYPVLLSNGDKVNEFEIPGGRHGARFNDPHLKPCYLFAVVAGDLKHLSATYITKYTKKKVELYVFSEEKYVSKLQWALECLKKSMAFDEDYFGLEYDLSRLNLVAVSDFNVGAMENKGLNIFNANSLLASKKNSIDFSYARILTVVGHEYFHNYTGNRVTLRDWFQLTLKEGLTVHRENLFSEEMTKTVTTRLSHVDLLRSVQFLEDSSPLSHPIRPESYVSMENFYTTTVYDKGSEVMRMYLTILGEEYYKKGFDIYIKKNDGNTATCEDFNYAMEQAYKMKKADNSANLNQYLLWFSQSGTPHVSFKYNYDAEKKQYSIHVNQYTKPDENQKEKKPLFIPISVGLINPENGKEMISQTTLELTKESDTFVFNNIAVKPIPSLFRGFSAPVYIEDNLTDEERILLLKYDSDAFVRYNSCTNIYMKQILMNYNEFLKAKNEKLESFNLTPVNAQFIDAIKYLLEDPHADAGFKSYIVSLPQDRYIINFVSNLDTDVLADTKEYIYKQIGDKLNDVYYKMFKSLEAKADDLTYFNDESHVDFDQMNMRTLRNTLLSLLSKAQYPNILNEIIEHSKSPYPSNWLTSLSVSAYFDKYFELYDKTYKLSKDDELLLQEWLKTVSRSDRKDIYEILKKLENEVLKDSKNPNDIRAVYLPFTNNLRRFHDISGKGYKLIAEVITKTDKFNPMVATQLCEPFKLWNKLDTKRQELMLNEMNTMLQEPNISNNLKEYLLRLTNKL

The experiment concerns the target Aminopeptidase N (Plasmodium falciparum (isolate 3D7)) (UniProt O96935). Put plainly: malaria alanyl aminopeptidase activity blockers – biochemical, fluorogenic H-Leu-NHMec substrate, 1536-well (AID 1445).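 Also: plate controls were DMSO full reaction for no effect and no enzyme background for full effect.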 The conditions noted are these: recombinant M1AAP, H-Leu-NHMec fluorogenic kinetic assay; at 30 µM, active compounds read high unless noted.
Regarding `O=C1NC(=O)/C(=C/c2ccccc2OCc2ccccc2)S1`, the inhibition (as a rule, the drop in the measured response relative to a control, in per cent) was 19.3%.
Then `CC(C)Oc1cccc(C(=O)C2CCCN(Cc3cnn(C(C)C)c3)C2)c1` (stereo not given), with 3.98%.
`Cc1nc(/C(=N/O)C(N)=O)cs1`: the inhibition is 3.08%.
With `CCCn1nc2cc(C(=O)NC3CCc4ccccc43)ccc2c1OCC` (stereo not given), the inhibition is 4.98%.
Then `CN(Cc1c(O)ccc2c1oc(=O)c1ccccc12)C1CCCCC1`, with 5.6%; and `COc1ccc(-c2nnn(CC(=O)N(CC(=O)NCCC(C)C)Cc3cccs3)n2)cc1OC`, with 13.8%.
As for `O=c1oc2cc(O)ccc2c2c1CCCC2`, the inhibition was 10.5%.
Then `CCOc1ccccc1NC(=S)NCCCn1ccnc1`, with -1.93%.
Then `COc1ccc(NC(=S)N(CCc2c(C)[nH]c3ccccc23)Cc2ccco2)cc1`, with -1.5%; and `O=C(CSc1nnc(NC2CCCCC2)s1)Nc1ccc(N2CCOCC2)cc1`, with 0.83%.
Then `Cc1cc(Cl)n2c(nc3ccccc32)c1C#N`, with -0.99%; and `CCOC(=O)c1cc(C)sc1/N=C/C1C(=O)CC(C)(C)CC1=O`, with 1.61%; and `O=C(c1ccco1)n1nc(-c2cccnc2)nc1NCc1ccco1`, with 16.8%.
With `CCn1cc(S(=O)(=O)Nc2ccccc2C(F)(F)F)cn1`, the inhibition is -0.46%.
Then `CCOC(=O)c1cc(C)[nH]c(=S)c1C#N`, with 5.55%; and `O=C(/C=C\c1ccccc1OC(=O)c1ccccc1F)c1cc2ccccc2o1`, with 6.93%; and `CCN1CCN(CC(=O)N/N=C/c2ccc(F)cc2F)CC1`, with 15.6%.
Then `CCc1ccc(S(=O)(=O)Nc2ccc(-c3nc4cccnc4s3)cc2)s1`, with 27.2% (active); and `Cc1ccc2c(c1)-c1c(cnn1CC(=O)NC(C)CCc1ccco1)CO2` (stereo not given), with 25.2% (active); and `CC(C)c1ccc(C(N)=S)cc1`, with 4.59%.
Then `Cc1cccn2c(=O)c3cc(C(=O)NCc4cccnc4)c(=N)n(C(C)C)c3nc12`, with 0.19%.
With `O=[n+]1c2c(n([O-])c3ccccc31)CCC2`, the inhibition is 26.1% (active).
Then `COc1cc(/C=C/C(=O)OCC(=O)NCc2cccs2)ccc1OC(F)F`, with 4.72%; and `O=C(CN1CCC(C(=O)c2cccc(F)c2)CC1)NCc1cccs1`, with 11.7%.
Then `COc1ccc(S(=O)(=O)N2CCN(C)CC2)cc1Br`, with -2.63%.
Then `Cc1ccc(/C=C2\SC(=S)N(C(Cc3ccccc3)C(=O)O)C2=O)cc1` (stereo not given), with 14.4%.
For `O=C(Cn1cc(C(F)(F)F)ccc1=O)N1CCN(S(=O)(=O)c2ccc(Cl)cc2)CC1`, the inhibition was 0.58%.
Then `CCOC(=O)c1cc2c(=O)[nH]ccc2nc1C(F)(F)F`, with 5.5%.
Then `COc1cccc(OC)c1C(=O)Nn1c(C2CCC2)nc2ccccc2c1=O`, with 1.68%.
Then `Cc1nnc2ccc(N3CCOCC3)nn12`, with 0.92%.
`Cc1c(C(=O)NCc2ccccn2)oc2ccc(S(=O)(=O)N3CCOCC3)cc12`: the inhibition was -1.02%.
For the molecule `O=c1c2ccccc2nc(SCc2cn3ccsc3n2)n1-c1ccccc1`, the inhibition is 14.2%.
Then `COc1cc(C(=O)OCC(=O)NCc2ccco2)cc(OC)c1OC`, with 7.63%; and `COc1cc(/C=C/C(=O)O)cc(S(=O)(=O)Nc2ccc3c(c2)OCO3)c1OC`, with 10.2%; and `Cc1cc(C)c2[nH]c(=O)c(C(c3nnnn3C(C)(C)C)N(Cc3ccco3)CC3CCCO3)cc2c1` (stereo not given), with 11.4%.
In the case of `O=C(NNC(=O)c1ccc2ccccc2c1O)c1ccccc1Cl`, the inhibition is 25.2% (active).
Then `Cc1ccccc1NC(=O)CN1C(=O)C2C3CC(C(Br)C3Br)C2C1=O` (stereo not given), with 5.98%; and `CCCC1=NN2C(=N)/C(=C\c3ccc(SCc4ccco4)o3)C(=O)N=C2S1`, with 20.4%; and `Brc1cc2c(cc1C1Nc3ccccc3C3C=CCC31)OCO2` (stereo not given), with 6.9%.
Then `COc1ccc(/C=C\C(=O)NCC(=O)N/N=C/c2ccc(O)cc2O)cc1`, with 33.7%; and `CCOc1cc(/C=N/N=C2/NC(=O)C(CC(=O)O)S2)ccc1OCc1ccc(Cl)cc1` (stereo not given), with 9.38%; and `CCOC(=O)c1c(-c2ccc(-c3ccccc3)cc2)csc1NC(=O)C1C2CCC(O2)C1C(=O)O` (stereo not given), with 3.79%.
Then `Cc1nnc2n1NC(c1ccc(Cl)cc1)C(C(=O)N(C)C1CCCCC1)S2` (stereo not given), with 14.7%; and `O=C(O)CCN1C(=O)/C(=C/c2ccc(-c3nc4ccccc4s3)o2)SC1=S`, with -3.38%.
Regarding `O=C(CCCCCN1C(=O)c2ccccc2C1=O)NCc1ccco1`, the inhibition was 19.7%.
Then `O=[N+]([O-])c1ccc(C[n+]2cc(-c3ccccc3)n3c2CCCCC3)cc1`, with -1.78%; and `CCOC(CCn1c(SCC(=O)Nc2cc(C)on2)nc2ccccc2c1=O)OCC`, with 4.19%.
Then `NC1=Nc2cccc3cccc1c23`, with 3.4%; and `Cc1ccc(C2=Nc3ccc(Br)cc3C(c3ccncc3)=NN2)cc1`, with -0.32%; and `CCOC(=O)c1csc(NC(=O)c2ccc(OC)c(OC)c2)n1`, with 1.77%.
On to `COCCNC(=O)c1cc2cc(Br)cc(Br)c2oc1=O`, for which the inhibition is 2.6%.
Turning to `CC(=O)Nc1nc2n(n1)C(c1ccccc1)C=C(c1ccccc1)N2` (stereo not given), the inhibition was 21.9%.
In the case of `CCOc1ccc(NC(=S)Nc2ccc(Br)cc2Cl)cc1`, the inhibition is 2.64%.
Then `CC(=O)Nc1ccc(S(=O)(=O)Nc2nc3ccccc3nc2Nc2ccc(O)cc2)cc1`, with 29.4%; and `COc1ccc(NC(=O)CSc2nnc(Cc3cccn3C)n2-c2ccc(OC)cc2)cc1`, with 5.21%; and `O=C(N/N=C/c1ccc(O)c(O)c1)C1c2ccccc2Oc2ccccc21`, with 25.6% (active).
Then `Cn1c(C(=O)N2CCCC(C(=O)NCc3ccc4c(c3)OCO4)C2)cc2sccc21` (stereo not given), with 5.35%; and `OC(c1cccs1)c1nccc2ccccc12` (stereo not given), with -3.89%; and `O=C(NN1C(=O)/C(=C\c2ccc(O)c([N+](=O)[O-])c2)SC1=S)c1ccccc1Cl`, with 19.8%.
Then `NC1=C(c2ccc(F)cc2)C(=O)CS1`, with -0.25%.
For the molecule `Nc1ccc2nc(-c3ccccc3)sc2c1`, the inhibition was 33.2%.
Then `COc1ccc(OC)c(/C=C2\SC(=S)N(N3CCOCC3)C2=O)c1`, with 6.71%; and `CCC(=O)Nc1ccc(-c2nc3ccccc3c(=O)o2)cc1`, with 2.53%.
Then `COc1ccc(C(C(=O)NC(C)(C)C)N(Cc2cccs2)C(=O)CCC(=O)Nc2cc(C)on2)cc1` (stereo not given), with -3.34%; and `O=C(O)Cn1cc(/C=N/NC(=O)c2cc3cc(Br)ccc3o2)c2ccccc21`, with 18.5%.
Then `O=C(NCc1ccccc1)C12CC3CC(CC(C3)C1)C2`, with -3.07%.
On to `N#C/C(=C\c1ccc(O)c(O)c1)S(=O)(=O)c1ccccc1`, for which the inhibition was 24.6% (active).
Then `O=C1OCC=C1NNC(=O)c1cccnc1`, with 4.75%; and `CNc1oc(-c2cccs2)nc1C#N`, with 13%; and `O=S(=O)(Nc1ccc(O)c(Sc2nc3ccccc3s2)c1)c1ccc(Cl)cc1`, with 0.11%.
Consider `CCOc1ccc(NS(=O)(=O)c2ccc3[nH]c(=O)c(=O)[nH]c3c2)cc1`, for which the inhibition was 10.4%.
Then `O=C(N/N=C/c1cccc(O)c1)c1ccc(NC(=O)c2cccc([N+](=O)[O-])c2)cc1`, with 3.44%; and `O=C(Nc1ccc(Br)cc1)c1cccn1-c1ncc(C(F)(F)F)cc1Cl`, with -0.41%.
Then `COc1ccc(Nc2cc(Cl)nc(N)n2)cc1`, with 4.08%.
Turning to `COc1ccc(-c2nnc(SCC(=O)Nc3cc(F)ccc3C)o2)cc1`, the inhibition is -0.41%.
Then `C=CCn1c(N)cc(=O)nc1SCC(=O)NC(C)c1ccccc1` (stereo not given), with -2.4%; and `CC(C)N(Cc1nc(-c2ccccc2)no1)C(=O)C(Cl)(Cl)Cl`, with 1.11%; and `CCOc1ccc(/C=C2\SC(=S)N(CCC(=O)O)C2=O)cc1`, with 1.74%.
Then `Cc1ccc(NCc2nnc(SCC(=O)Nc3ncc(C)s3)n2CC2CCCO2)c(C)c1` (stereo not given), with 0.09%; and `COc1ccc(OC)c(CC(NC(C)=O)C(=O)NC2CCN(c3nc(OC)nc(OC)n3)CC2)c1` (stereo not given), with 4.38%; and `O=C(CCc1ccccc1)N/N=C/c1cc(Br)ccc1O`, with 16.7%.
As for `O=C(Nc1scc(-c2ccccc2)c1C(=O)O)c1ccco1`, the inhibition was 13.6%.
Then `Fc1cccc(/C=N/Nc2ncnc3nc[nH]c23)c1`, with 17.8%; and `N#C/C(=C(/O)c1cccs1)c1nc2ccccc2[nH]1`, with 1.8%; and `NC(=O)N/N=C/c1cc(Br)ccc1OC(=O)c1ccccc1`, with 6.38%.
Then `COCc1c(C(=O)OC)nnn1-c1ccccc1`, with -5.18%; and `Cc1ccc2nc(N3C(=O)C(O)=C(C(=O)c4cc5ccccc5o4)C3c3cccs3)sc2c1` (stereo not given), with 10.6%; and `CCOC(=O)c1sc2nc3c(SCCC#N)cc(C(=O)c4cc(F)ccc4O)cn3c(=O)c2c1C`, with 2.71%.
As to `O=C(O)CC1S/C(=N\N=C2CCCCCCC2)N(c2ccccc2)C1=O` (stereo not given), the inhibition was 7.68%.
For `O=C(NCc1ccncc1)C1CCN(S(=O)(=O)Cc2ccccc2)CC1`, the inhibition was 22.4%.
Then `COc1ccc2[nH]c(=O)c(CN(Cc3nnnn3Cc3ccco3)C3CCCCC3)cc2c1`, with 16%; and `COc1ccc(NC(=S)N2CCN(C(=O)C3CCCO3)CC2)c(OC)c1` (stereo not given), with 1.1%.
Then `O=C(Nc1cccc(F)c1)c1cc(S(=O)(=O)N2CCOCC2)cs1`, with 9%.
Then `CS(=O)(=O)NCc1ccc(C(=O)O)cc1`, with 9.65%; and `O=c1c(-c2c(O)cc(O)c3c(=O)cc(-c4ccc(O)cc4)oc23)c(-c2ccc(O)cc2)oc2cc(O)cc(O)c12`, with 12%.
